Bioassay records: PubChem, several laboratories
PLAP act = activators of human placental alkaline phosphatase; actives 1.2% (n = 96,000); AID 696; purified PLAP enzyme, luminescent substrate read-out; stronger effect = higher value; activation fold at 20 µM; in the data active = activation fold above about 2
MRP resist rev = MRP-mediated drug resistance reversal | actives 0.04% (n = 85,000) | H69AR cells + 2 uM doxorubicin, CellTiter-Glo, 72 h | differential viability (reversal), % at 10 µM;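 active = viability drop by adding the cancer drug above about 55%, with treated viability meeting a 40% cutoff, limit read from the data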;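 also: viability without doxorubicin minus viability with 2 µM doxorubicin for each compound; larger differential means the compound sensitizes cells more to doxorubicin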
PTPN22 inh 2 = inhibitors of human LYP (PTPN22) phosphatase; recombinant LYP catalytic domain, DiFMUP fluorescence; inhibition, % at 2 µM; actives 0.21% (n = 96,000); AID 640;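 active = inhibition at 2 µM at or above a set limit, the screen mean plus 3 SD, cut at about 24% in these data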;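 also: 0% = DMSO with enzyme and 100% = enzyme fully blocked by orthovanadate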
FAK inh = blocks human focal adhesion kinase activity | Q05397 | biochemical FAK kinase activity assay | inhibition, %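 (tested at 7 µM)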 | actives 0.84% (n = 97,000) | AID 727; in the data active = inhibition above about 19%;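 also: 0% = DMSO and 100% = reference compound high control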
Target sequence (Q05397 whole entry, looked up): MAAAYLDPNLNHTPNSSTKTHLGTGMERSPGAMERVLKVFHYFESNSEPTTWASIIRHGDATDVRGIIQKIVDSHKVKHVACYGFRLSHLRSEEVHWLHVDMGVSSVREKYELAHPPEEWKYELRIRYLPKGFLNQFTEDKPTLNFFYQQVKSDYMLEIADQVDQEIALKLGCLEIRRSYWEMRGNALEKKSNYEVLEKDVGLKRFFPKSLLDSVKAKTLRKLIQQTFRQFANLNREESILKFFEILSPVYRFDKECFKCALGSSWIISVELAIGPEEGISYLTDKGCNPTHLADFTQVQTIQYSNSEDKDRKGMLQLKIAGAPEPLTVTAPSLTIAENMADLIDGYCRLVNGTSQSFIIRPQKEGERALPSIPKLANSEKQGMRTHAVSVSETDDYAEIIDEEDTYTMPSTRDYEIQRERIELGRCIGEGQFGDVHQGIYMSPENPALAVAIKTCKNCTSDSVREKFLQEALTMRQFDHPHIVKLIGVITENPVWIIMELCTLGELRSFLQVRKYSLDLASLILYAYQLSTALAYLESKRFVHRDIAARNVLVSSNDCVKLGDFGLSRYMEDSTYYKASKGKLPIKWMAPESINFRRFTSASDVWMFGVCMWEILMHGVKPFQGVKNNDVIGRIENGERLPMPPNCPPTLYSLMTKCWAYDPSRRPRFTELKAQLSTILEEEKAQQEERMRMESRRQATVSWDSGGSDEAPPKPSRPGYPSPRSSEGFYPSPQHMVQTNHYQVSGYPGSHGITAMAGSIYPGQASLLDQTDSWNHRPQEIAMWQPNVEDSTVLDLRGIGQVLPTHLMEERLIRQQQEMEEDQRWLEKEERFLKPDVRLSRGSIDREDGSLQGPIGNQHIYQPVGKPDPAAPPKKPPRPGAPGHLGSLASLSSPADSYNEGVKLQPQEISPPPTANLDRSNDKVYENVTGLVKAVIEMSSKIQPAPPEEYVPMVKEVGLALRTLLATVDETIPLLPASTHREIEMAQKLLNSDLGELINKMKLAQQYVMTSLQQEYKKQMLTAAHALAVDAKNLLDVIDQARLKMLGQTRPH
LYP act = increases human PTPN22 phosphatase activity; Q9Y2R2; recombinant LYP, DiFMUP fluorescence; 0 = plate median, 100 = signal doubled; activation, % at 2 µM; actives 0.11% (n = 96,000); AID 697;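 active = activation at 2 µM above a set limit, the mean plus 5 SD, cut at about 37% in these data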
MRP1 act = activates MRP-1; H69AR cells + doxorubicin, viability rescue, CellTiter-Glo; viability increase, % at 10 µM; actives 0.61% (n = 140,000); AID 799;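 active = viability gain under doxorubicin at or above a set limit, the compound median plus 3 SD, cut at about 4.7% in these data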;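 also: MRP-1 overexpressing cells given doxorubicin 25 µM after compound pretreatment; 18-22 h compound pretreatment then 72 h with doxorubicin before readout; 0% = doxorubicin-only wells and 100% = vehicle-treated cells without doxorubicin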
The depositor's hits bear a star. Rows were chosen to be rich in hits. Some 2.2% of all compounds tested hit in one or more screens of this group.

What do the screens show for `CCCn1cnc2cc(NCc3cccc(OC)c3O)ccc21`?
PLAP act: 2.7*; MRP resist rev: -18; PTPN22 inh 2: -1; FAK inh: 3; LYP act: -1; MRP1 act: -1

Results for N#CCCn1c(=S)[nH]c2ccccc21 ?
PLAP act: 2.6*; PTPN22 inh 2: 0; FAK inh: -1; LYP act: -2; MRP1 act: -4

What do the screens show for `Cn1nc(C(=O)NCc2ccccc2)c2ccccc2c1=O`?
PLAP act: 1; MRP resist rev: 10; PTPN22 inh 2: 5; FAK inh: 3; LYP act: -5; MRP1 act: -1

Results for C=CCn1c(COc2ccc(Cl)cc2)nnc1SCC(=O)N/N=C/c1cccc(O)c1 ?
PLAP act: 0.9; PTPN22 inh 2: 7; FAK inh: -1; LYP act: -3; MRP1 act: 3

How did CNC(=S)NNC(=O)c1cccn(Cc2ccc(Cl)c(Cl)c2)c1=O do in these assays?
PLAP act: 1.9; PTPN22 inh 2: 69*; FAK inh: 2; LYP act: -69; MRP1 act: 0

What do the screens show for `COc1ccc(C(=O)Nc2nc(N3C(=O)c4ccccc4C3=O)n(-c3ccccc3)n2)cc1`?
PLAP act: 2.2*; MRP resist rev: -3; PTPN22 inh 2: 20; FAK inh: 10; LYP act: -19; MRP1 act: 1

What do the screens show for `CCc1ccc(S(=O)(=O)NCc2cn3ccsc3n2)s1`?
PLAP act: 0.9; MRP1 act: -3

What do the screens show for `CCOC(=O)c1c2c(n(C)c1C)C(=O)C(=O)c1ccc(Br)cc1-2`?
MRP resist rev: 1; PTPN22 inh 2: 7; FAK inh: 40*; LYP act: -7

What do the screens show for `Cn1cccc1/C=C1\SC(=S)N(NC(=O)c2cccc(Cl)c2)C1=O`?
MRP1 act: -3

Results for C=CCOc1ccc(CNc2nn[nH]n2)cc1OC ?
PLAP act: 1; PTPN22 inh 2: 0; FAK inh: -2; LYP act: -4; MRP1 act: -2

Results for CC(=O)Nc1nc2n(n1)C(c1ccc(F)cc1)C=C(c1ccccc1)N2 (stereo not given) ?
PLAP act: 1.1; MRP resist rev: -16; PTPN22 inh 2: -4; FAK inh: 1; LYP act: 2; MRP1 act: -5

What do the screens show for `CC(C)(Sc1cc(C(C)(C)C)c(O)c(C(C)(C)C)c1)Sc1cc(C(C)(C)C)c(O)c(C(C)(C)C)c1`?
MRP resist rev: -1; MRP1 act: -1

How did C=CCn1c(-c2ccccc2OC)n[nH]c1=S do in these assays?
MRP1 act: -1

How did CCCNc1ncnc2nc[nH]c12 do in these assays?
PLAP act: 1.3; MRP resist rev: -2; MRP1 act: -1

What do the screens show for `CCOc1ccc(N2C(=O)CS/C2=C(\C(Cl)=C(Cl)Cl)[N+](=O)[O-])cc1`?
PLAP act: 1.2; MRP resist rev: -18; PTPN22 inh 2: 26*; FAK inh: 0; LYP act: -25; MRP1 act: -1

How did CC(C)(CNC(=O)/C=C/c1ccc(F)cc1)CNC(=O)/C=C/c1ccc(F)cc1 do in these assays?
MRP1 act: 5.9*

What do the screens show for `COc1cccc(/C=N/NC(=O)c2c(-c3ccccc3)noc2C)c1O`?
PLAP act: 2.2*; PTPN22 inh 2: 11; FAK inh: 4; LYP act: -6; MRP1 act: 4

How did Cc1ccccc1S(=O)(=O)NNC(=O)C(=O)NNc1ccccn1 do in these assays?
PLAP act: 2.4*; PTPN22 inh 2: 1; FAK inh: -5; LYP act: 3; MRP1 act: 4

What do the screens show for `O=C(CSCc1ccccc1)Nc1ccc(F)c(F)c1`?
MRP1 act: 4.7*

How did CCCCOC(=O)Nc1ccc(S(=O)(=O)Nc2ccc([N+](=O)[O-])cc2)cc1 do in these assays?
MRP1 act: 4.7*

How did Cc1onc(-c2c(F)cccc2Cl)c1C(=O)Nc1nc2ccccc2[nH]1 do in these assays?
PLAP act: 2*; MRP resist rev: -19; PTPN22 inh 2: 2; FAK inh: -1; LYP act: 1; MRP1 act: -2

What do the screens show for `CCCc1nc2ccccc2c(=O)n1/N=C/c1c(C)[nH]n(-c2ccc(C)cc2)c1=O`?
PLAP act: 2.1*; MRP resist rev: -28; PTPN22 inh 2: -10; FAK inh: 0; LYP act: 10; MRP1 act: -2

Results for CCOc1ccc(OCC)c(NC(=O)CN(c2ccc(C)cc2)S(=O)(=O)c2c(C)noc2C)c1 ?
PLAP act: 1.5; MRP resist rev: 30; PTPN22 inh 2: 0; FAK inh: 2; LYP act: -1; MRP1 act: 0

What do the screens show for `Cn1c(-c2c(N)n(CCCc3ccccc3)c3nc4ccccc4nc23)nc2ccccc21`?
PLAP act: 1.5; MRP resist rev: -22; PTPN22 inh 2: 1; FAK inh: -1; LYP act: 1; MRP1 act: -3

How did COC(=O)c1c(C(=O)OC)c2ccncn2c1Cl do in these assays?
PLAP act: 2.4*; MRP resist rev: 62; PTPN22 inh 2: 7; FAK inh: -2; LYP act: -5; MRP1 act: 0

How did O=C(CSc1nnc(-c2ccccc2)n1-c1ccccc1)NCc1ccco1 do in these assays?
PLAP act: 0.7; MRP resist rev: 11; PTPN22 inh 2: -5; FAK inh: -1; LYP act: 2; MRP1 act: -1

How did COc1ccc(C2OC(=O)CC2C(=O)NC2CCCC(C)C2C)cc1OC (stereo not given) do in these assays?
PLAP act: 1.3; MRP resist rev: 17; PTPN22 inh 2: 1; FAK inh: -2; LYP act: 0; MRP1 act: -3

Results for COc1cccc(Cn2nnc(C(=O)NCCc3ccc(Cl)cc3)c2N)c1 ?
PLAP act: 0.9; MRP resist rev: -13; PTPN22 inh 2: -7; FAK inh: -2; LYP act: 6; MRP1 act: 5

Results for CC(C)(C)c1nn(-c2ccccc2)c2[nH]c(=O)c(CNCc3ccco3)cc12 ?
PLAP act: 2.4*; MRP resist rev: -10; PTPN22 inh 2: 6; FAK inh: -4; LYP act: -9; MRP1 act: -2

How did C[C@H](C(=O)C=[N+]=[N-])N1C(=O)c2ccccc2C1=O do in these assays?
PLAP act: 0.8; MRP resist rev: -1; PTPN22 inh 2: 12; FAK inh: -1; LYP act: -10; MRP1 act: 12*

Results for CCOC(=O)c1ccc(N2C(=O)c3n[nH]c(C)c3C2c2ccc(OC)cc2OC)cc1 (stereo not given) ?
MRP resist rev: 1; PTPN22 inh 2: -6; FAK inh: 8; LYP act: 9; MRP1 act: 9.4*

What do the screens show for `COC(=O)C1=C(N)Oc2cc(C)n(CCc3ccccc3)c(=O)c2C1c1cccnc1` (stereo not given)?
PLAP act: 2*; MRP resist rev: 0; PTPN22 inh 2: -8; FAK inh: 5; LYP act: 5; MRP1 act: -1
